Screening results: PubChem BioAssay, Buhrlage Lab, Dana-Farber Cancer Institute and Novartis Institutes for BioMedical Research (Cambridge, Mass)
Hits are enriched below; roughly 11% of the tested compounds scored in any of these assays.
USP28 block – human USP28 deubiquitinase inhibition | Q96RU2 | purified USP28, Ub-rhodamine cleavage fluorescence, 30 min | inhibition, % at 25 µM | hit rate 3% among 47,000 | AID 1645857
USP17 inh – blocks human USP17 ubiquitin-rhodamine cleavage; A8MUK1; hit rate 6.5% among 47,000; inhibition, % at 50 µM; purified USP17, Ub-rhodamine cleavage fluorescence, 3 h
USP30 block – blocks human USP30 ubiquitin-rhodamine cleavage; purified USP30, Ub-rhodamine cleavage fluorescence; AID 1645860; inhibition, % at 25 µM; Q70CQ3; hit rate 5.3% among 47,000
OTUD3 block – blocks human OTUD3 ubiquitin-rhodamine cleavage; AID 1645858; inhibition, % at 25 µM; hit rate 0.7% among 47,000; purified OTUD3, Ub-rhodamine fluorescence, 2 h; Q5T2D3
The depositor's hits bear a star; / = no result given. Cut-off read from the data, not from the text of the source: active = inhibition above about 30%; inactive = the rest.

SMILES | USP28 block | USP17 inh | USP30 block | OTUD3 block
NS(=O)(=O)c1ccc(NC(=O)Cn2cnc3cc([N+](=O)[O-])ccc3c2=O)cc1 | 41.1* | 59.0* | 19.9 | 17.8
Cc1cc(-c2cnc(N3CCCCC3)nc2C2CCN(c3ncccn3)CC2)on1 | -0.3 | 4.8 | -0.8 | 5.6
CCn1c(Cn2cccn2)nc2cc(NC(=O)c3ccccc3C)ccc21 | 46.1* | -2.6 | -14.6 | 1.3
O=C(Nc1cnc2ccccc2c1)Nc1ccccc1Cl | / | 55.0* | / | -4.1
Cc1ccc(NC(=O)c2nnn(-c3ccccc3)n2)cc1F | 55.7* | 5.3 | 5.6 | 11.7
COc1ccc(NC(=O)c2ccco2)cc1NC(=O)c1ccc(F)cc1 | 1.9 | -8.7 | -4.5 | -1.5
CC(=O)c1ccc(NC(=O)Cn2nc(-c3ccccc3)cc(NC(=O)C(C)C)c2=O)cc1 | -8.3 | -21.1 | -31.6 | -11.9
COc1ccc(NC(=O)c2nnn(-c3ccccc3C)c2C)cc1OC | 72.2* | 3.3 | -16.2 | -11.4
CCc1ccc(NC(=O)CN=C2NS(=O)(=O)C(c3ccc(CC)cc3)=C2C)cc1 | 22.3 | 57.7* | 23.1 | 7.6
Cc1ccc2[nH]c(=O)c(CN(Cc3cccnc3)C(=O)c3cccc(Cl)c3)cc2c1 | 7.2 | 9.0 | 50.6* | 24.7
Cc1cccc(-c2nc3c4cnn(-c5ccc(Cl)cc5)c4ncn3n2)c1 | -14.1 | 0.5 | 9.9 | -11.8
Cc1cc2nc(/C=C/c3ccccc3)n(Cc3cccc(F)c3)c2cc1C | 50.9* | -5.7 | 0.0 | 2.0
CC(=O)N1CCc2cc(S(=O)(=O)NCCC(=O)Nc3ccc(C)cc3C)ccc21 | 14.6 | 17.4 | 27.8 | 13.9
CCn1ccc2c(cc(C(=O)Nc3cccc(F)c3)n2C)c1=O | 42.8* | 38.8* | 12.5 | -4.0
CN1c2ccccc2-c2ccccc2C12C=Cc1cc([N+](=O)[O-])ccc1O2 (centres undefined) | 4.6 | -3.5 | -25.9 | -7.4
CCOC(=O)C1(C(=O)OCC)Oc2ccc3ccccc3c2C1O (centres undefined) | 0.2 | 5.9 | 4.2 | 1.1
CCc1ccc(NC(=O)Cn2c(=O)n(CCCC(=O)NC3CCN(Cc4ccccc4)CC3)c(=O)c3ccccc32)cc1 | -7.9 | -0.5 | -4.7 | 10.3
CCOc1ccc(Nc2nc(CN3CCCC3)nc3sc(C)c(C)c23)cc1 | -0.7 | -1.8 | 7.0 | -3.4
Cn1ncc(Cl)c1C(=O)Nc1ccc2nc(NC(=O)C3CCCCC3)sc2c1 | 7.7 | 37.8* | 12.2 | 7.5
O=C(CNc1cc(S(=O)(=O)N2CCOCC2)ccc1Cl)N1CCC(Cc2ccccc2)CC1 | 28.2 | 13.8 | 14.5 | 9.5
COc1cccc(/C=C/C(=O)Nc2ccc(C)c(Cl)c2)c1 | 64.8* | 26.0 | 40.1* | 16.2
CCc1ccc(-n2nnc(C(=O)Nc3ccc(F)cc3)c2C)cc1 | 14.9 | 10.3 | 32.2* | 10.6
O=C(NCC1CCCO1)c1cn(Cc2ccccc2)nc1-c1cccnc1 (centres undefined) | -8.7 | 0.0 | -10.2 | 1.0
COc1ccc(CCNC(=O)COc2ncnc3oc(C)c(C)c23)cc1OC | 56.8* | -2.4 | -10.1 | 7.3
O=C(CN1C(=O)COc2cc(Cl)ccc21)NC1CC1 | -1.6 | 2.3 | 0.6 | 0.6
SMILES | USP28 block | USP17 inh | USP30 block | OTUD3 block
Cc1cccc(NC(=O)CN2C(=O)CC(c3ccccc3)S(=O)(=O)c3ccccc32)c1C (centres undefined) | -12.8 | 51.2* | -83.8 | -6.9
O=C(CSc1nccn1C1CCCCC1)Nc1ccc2c(c1)OCCO2 | 24.4 | 0.0 | -1.4 | -10.7
O=C(CSc1ncnc2c1cnn2-c1ccc(Cl)cc1)Nc1ccc(F)cc1F | 6.9 | 9.5 | 16.8 | 2.6
COc1ccc(NC(=O)CS(=O)(=O)c2[nH]c(-c3ccc(C)cc3)nc2-c2ccccc2)cc1Cl | 8.9 | 21.3 | 59.8* | -4.6
O=C(O[C@@H]1C[C@H]2C(=O)N[C@H](Cc3ccccc3)C(=O)N2C1)c1ccccc1 | 2.8 | 8.2 | 10.8 | 4.3
Cc1ccc(NC(=O)c2noc3c2CCc2sccc2-3)cc1Cl | 11.3 | 12.8 | 20.4 | 21.4
O=C(Cn1c(=O)n(Cc2ccc3c(c2)OCO3)c(=O)c2ncccc21)c1ccccc1 | 14.9 | 6.3 | 53.8* | 2.3
CCn1ccc2c(cc(C(=O)Nc3cc(F)ccc3F)n2C)c1=O | 70.0* | / | -9.8 | -6.6
O=C(NCCCN1CCCC1=O)c1cc(Cl)ccc1-n1cnnn1 | 6.1 | -25.8 | 22.2 | 12.3
Nc1ccc2c(c1)nc1n2CCN(Cc2ccc3c(c2)OCO3)C1 | -18.8 | 22.5 | -13.4 | -12.8
CC1(C)C=Cc2cc(O)ccc2O1 | -3.1 | 40.4* | -7.8 | 0.3
Cn1c(=O)c2c(nc3n(CCO)c(-c4ccc(Cl)cc4)cn23)n(C)c1=O | 9.6 | 5.5 | 36.1* | 5.4
O=C(c1cnn(-c2ccc(F)cc2F)c1C1CCNCC1)N1CCN(c2ccccn2)CC1 | 2.7 | -14.1 | 16.2 | 11.2
COc1ccc(CNS(=O)(=O)c2ccc3[nH]c(=O)ccc3c2)cc1 | / | 46.9* | / | 0.6
Cc1ccc2[nH]c(=O)c(CN(CC3COCCO3)C(=O)Nc3ccccc3Cl)cc2c1 (centres undefined) | -2.4 | / | -1.4 | -3.3
CN1C[C@H]2CCN(C(=O)c3cccnc3)CC[C@H]2S1(=O)=O | 9.5 | 1.7 | 6.7 | 8.5
O=C(Nc1ccc(S(=O)(=O)NC2=NCCCCC2)cc1)c1ccccc1 | -15.4 | -0.1 | -24.7 | -15.0
CC(OC(=O)c1ccc2c(c1)OCO2)C(=O)NCC1CCCCC1 (centres undefined) | 27.2 | 53.8* | 53.7* | 16.8
COc1ccccc1NC(=O)N1CCC2(CC1)Nc1ccccc1-n1cccc12 | 1.6 | -12.2 | -15.7 | -2.1
COc1cc(OC)cc(C(=O)Nc2ccc(O)c(-c3nc4cnccc4o3)c2)c1 | 10.7 | 35.2* | -0.1 | 0.0
COc1ccc(-c2cnn(C)c2NC(=O)c2ccccc2C(=O)O)cc1OC | -7.7 | 2.0 | 2.3 | 0.1
NCCC(=O)N1CCC2(CC1)OC(=O)N(Cc1ccccc1)c1ccccc12 | 13.1 | -11.1 | -3.8 | -8.1
Cc1ccc(C(=O)N2CC[C@@H]3[C@H](C2)CN3C(=O)c2ccccc2)cc1 | 17.1 | 6.5 | 30.2* | 8.1
Cc1cn2c(S(=O)(=O)N3CCCCC3)c(C(C)C)nc2s1 | -16.5 | -16.0 | -4.5 | 0.0
CCOC(=O)c1cccc(NC(=O)CC(=O)Nc2ccc3nc4n(c(=O)c3c2)CCCCC4)c1 | 22.8 | -14.5 | -61.7 | -10.6
COc1ccc(OC)c(CC(=O)NC2CC3(CCOCC3)Oc3ccccc32)c1 (centres undefined) | 12.4 | 21.4 | 43.7* | 9.8
COc1cc2c(cc1OC)-c1c(c(C(=O)N3CCCC3)nn1-c1ccccc1F)C2 | 76.4* | 75.6* | 99.5* | 4.8
